An excerpt weighted towards active compounds, which were near 14% of everything screened.
HSD17B inhib: inhibitors of human HSD17B10 dehydrogenase; recombinant HSD17B10, NADH fluorescence kinetic; Q99714; 7.6% of 75,000 active; AID 893; Potency, µM (doses to about 57.1 µM), hits mostly inhibitors;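 further: the protocol describes HADH2 (HSD17B10) and not the HSD17B4 of the title; nearly all actives have a fitted effect of over 70% in size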
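Activity followed as NADH fluorescence increase (ex 360, em 450 nm) every 30 seconds for 4 min, using final 90 uM beta-hydroxybutyryl CoA and 1 mM NAD+. Recombinant His-tagged enzyme, 20 nM, pH 9.0 Tris buffer, 15 min compound preincubation.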
CRE Fsk mod: modulators of forskolin-stimulated CRE signaling in CHO cells; 2.5% of 71,000 active; Potency, µM (highest dose often 38.2 µM), actives largely listed as activators; CHO CRE-bla reporter (cAMP response element driving beta-lactamase), forskolin EC10, beta-lactamase ratio; AID 662; active means well fitted activation curve with a large enough effect in the signal ratio, with a control signal flat, not every such curve was filed as active; inconclusive means small, poorly fitted or top-dose-only effect, or effect the other way, or a change in a side signal; the % refers to the signal ratio
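Reporter-gene assay: CHO cells with beta-lactamase behind cAMP responsive elements, co-treated with compound and EC10 NKH 477 for 3 hours at 37 degrees Celsius. Activity came from the 460/530 nm CCF4 emission ratio.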
HADH2 inh: inhibitors of human HADH2 dehydrogenase; Q99714; recombinant HADH2, NADH fluorescence, beta-hydroxybutyryl-CoA; Potency, µM (highest dose often 57.1 µM), most hits filed as inhibitors; 3.4% of 73,000 active; further: nearly all actives have a fitted effect of over 60% in size
Target sequence (Q99714 whole entry, looked up, one chain of several): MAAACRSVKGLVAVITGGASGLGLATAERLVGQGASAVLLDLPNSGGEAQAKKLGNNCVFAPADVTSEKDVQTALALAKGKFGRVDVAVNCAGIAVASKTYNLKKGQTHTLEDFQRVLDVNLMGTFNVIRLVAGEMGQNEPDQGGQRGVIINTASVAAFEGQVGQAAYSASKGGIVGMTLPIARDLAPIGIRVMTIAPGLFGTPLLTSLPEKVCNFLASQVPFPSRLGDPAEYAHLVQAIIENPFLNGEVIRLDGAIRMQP
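Buffer 100 mM Tris-HCl pH 9.0/0.01% Tween-20; HADH2 20 nM; NAD+ 1 mM; beta-hydroxybutyryl-CoA 90 uM (all final). 15 min cpd preincubation, RT.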
4MU fluor: compounds fluorescent in 4-MU spectral region. max dye-equivalent concentration, M. compound autofluorescence, 340/450 nm, 4-MU equivalents; hits give high values. 11% of 59,000 active; in the data active means max dye-equivalent concentration above about 10 nM; inconclusive means mostly about 1.1 nM to 9.6 nM
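Intrinsic fluorescence at 340/450 nm (ex/em) was read after 15 min at room temperature in pH 8.0, 100 mM Tris. Each compound concentration expressed as 4-MU-equivalent concentration from a six-point 4-MU standard series on each plate.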
A350 autofl: compounds fluorescent in Alexa 350 spectral region. 11% of 59,000 active. Compound autofluorescence, 340/450 nm, Alexa 350 dye-equivalents; hits give high values. max dye-equivalent concentration, M. AID 590; in the data active means max dye-equivalent concentration above about 10 nM; inconclusive means mostly about 1.1 nM to 9.6 nM
AID923: qHTS Assay for Allosteric/Competitive Inhibitors of Caspase-1: Spectroscopic Profiling in AFC Spectral Region; compound fluorescence, AFC spectral region (405/520 nm); Potency, µM (top dose mostly 57.5 µM), most hits filed as activators; 1.1% of 75,000 active
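Baseline compound fluorescence (AFC region, 405 nm ex/520 nm em) taken from the intercept of kinetic reads with 50 nM caspase-1 and 5 uM Ac-WEHD-AFC; normalized to an on-plate AFC standard curve; compounds titrated up to 57 uM.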
Hits are given with their value; ! = repeats disagree; [ ] = dose if it differs, or a comment. Unless noted, the call rests on the fitted dose curve; in most records, active means well fitted curve in the direction sought with a large enough effect; inconclusive means small, poorly fitted or top-dose-only effect, or another doubt; inactive means no such curve, though single readings can be large; an effect the other way counts as inactive or inconclusive.

For CN(C)C(CNc1nnnn1-c1ccccc1)c1ccco1 (stereo not given) the results were HSD17B inhib inconclusive, CRE Fsk mod inactive, HADH2 inh inactive, 4MU fluor inconclusive, A350 autofl inconclusive and AID923 inactive.
Cc1nn(-c2ccccc2)c(N2CCCC2)c1/C=N/n1cnc2scc(-c3ccccc3)c2c1=O was read as HSD17B inhib 25.1µM, CRE Fsk mod inactive, HADH2 inh inconclusive, 4MU fluor 1.66e-07M, A350 autofl 2.24e-07M and AID923 inactive.
CCOC(=O)C1CCCN(CCC(C)c2ccccc2)C1 (stereo not given) was read as HSD17B inhib inactive, CRE Fsk mod inactive, HADH2 inh inactive, 4MU fluor inactive, A350 autofl inactive and AID923 inactive.
For COc1cc(O)c(C(=O)c2ccccc2)cc1O the results were HSD17B inhib 12.6µM and AID923 inactive.
For C#C[C@]1(O)CCC2C3CCC4=C(CCC(=O)C4)C3CC[C@@]21C (stereo not given in full) the results were HSD17B inhib inactive and AID923 inactive.
Screening CCC/C=C/C1C(=O)C2OC2C2(OCC(CC)(CC)CO2)C1CO (stereo not given) returned HSD17B inhib inactive[11.4 µM], HADH2 inh inactive[11.4 µM] and AID923 inactive[11.5 µM].
`O=c1c2ccccc2nc2sc3ccccc3n12` gave HSD17B inhib inconclusive, CRE Fsk mod inactive, HADH2 inh inactive, 4MU fluor 3.71e-08M, A350 autofl 3.05e-08M and AID923 inactive.
`CC1(C(=O)N(CC(=O)NC2CCCC2)C2CCCC2)CC(=O)N=C2C=CC=CN21` (stereo not given) gave HSD17B inhib 25.1µM, CRE Fsk mod inactive, HADH2 inh 31.6µM, 4MU fluor 4.16e-07M, A350 autofl 3.97e-07M and AID923 inactive.
`CCCNC(=O)OC[C@@H]1O[C@H](CCO/N=C\[C@@H](C)[C@H](OCc2ccccc2)C(C)C)C=C[C@@H]1Oc1ccc(OC)cc1` gave HSD17B inhib inactive[11.4 µM], HADH2 inh inactive[11.4 µM] and AID923 inactive[11.5 µM].
`Cn1c(=O)c2c(nc(N3CCOCC3)n2CC(=O)c2ccccc2)n(C)c1=O` gave HSD17B inhib inactive, CRE Fsk mod inactive, HADH2 inh inactive, 4MU fluor 2.05e-08M, A350 autofl 2.23e-08M and AID923 inactive.
Screening N[C@H](Cn1ccc(=O)c(O)c1)C(=O)O returned HSD17B inhib inactive, CRE Fsk mod inactive, HADH2 inh inactive, 4MU fluor inactive, A350 autofl inconclusive and AID923 inactive.
`NC1=C(O)C(=O)[C@H](c2c[nH]c3ccc(OCc4ccccc4)cc23)O1` gave HSD17B inhib inactive[11.4 µM], CRE Fsk mod inactive[7.6 µM], HADH2 inh inactive[11.4 µM], 4MU fluor 2.95e-08M, A350 autofl 3.67e-08M and AID923 inactive[11.5 µM].
`CCNc1nc(OC)nc(Oc2ccc(=O)n(-c3ccccc3)n2)n1` gave HSD17B inhib inactive, CRE Fsk mod inconclusive, HADH2 inh inactive, 4MU fluor inactive, A350 autofl inactive and AID923 inactive.
For Nc1nc2c(c(=O)[nH]1)N[C@H](CCNc1ccc(C(=O)O)cc1)CN2 the results were HSD17B inhib inactive[11.4 µM], CRE Fsk mod inactive[7.6 µM], HADH2 inh inactive[11.4 µM], 4MU fluor 1.71e-08M, A350 autofl 1.94e-08M and AID923 inactive[11.5 µM].
`COc1ccc(CNc2nc3c(c(=O)n(Cc4ccc(F)cc4)c(=O)n3C)n2C)cc1` gave HSD17B inhib inactive, CRE Fsk mod inactive, HADH2 inh inactive, 4MU fluor inactive, A350 autofl inactive and AID923 inactive.
Screening Cc1ccc(Cl)cc1N1CCN(C(=O)C2CCCN(S(=O)(=O)c3cnc[nH]3)C2)CC1 (stereo not given) returned HSD17B inhib inactive, CRE Fsk mod inactive, HADH2 inh inactive and AID923 inactive.
`CON(C)C(=O)c1nnc2c(n1)[nH]c1ccccc12` gave HSD17B inhib inactive[11.4 µM], HADH2 inh inactive[11.4 µM] and AID923 inactive[11.5 µM].
`CCCNC(=O)C1CCN(c2nc(C)cc(C)n2)CC1` gave HSD17B inhib 31.6µM, CRE Fsk mod inactive, HADH2 inh inactive, 4MU fluor inactive, A350 autofl inactive and AID923 inactive.
Screening Cc1cccc2cc(C#N)c(SCC(=O)N3CCC(C)CC3)nc12 returned HSD17B inhib inactive, CRE Fsk mod inconclusive, HADH2 inh inactive, 4MU fluor inconclusive, A350 autofl inconclusive and AID923 inactive.
